# A selection: hits, their analogues and other compounds. The true share with any hit is near 2.5%.
# PK Bst: pyruvate kinase (B. stearothermophilus) modulation; purified pyruvate kinase, luminescence ATP production; ribose 5-phosphate activator present at AC10; Potency, µM; 1.2% of 51,000 active; AID 361; in the data active = potency below about 11 µM; inconclusive = mostly about 12 µM to 25 µM;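 the screen sought inhibitors and activators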;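 note: scaled between full activation by ribose 5 phosphate and full inhibition by luteolin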
# FLuc inh: firefly luciferase inhibition | purified firefly luciferase, luminescence, 8 min | P08659 | Potency, µM (series often up to 57.1 µM), inactives show at the top dose activity change, negative = inhibition, most hits filed as inhibitors | AID 411 | 2.2% of 72,000 active; active = well fitted inhibition curve with a large enough effect; inconclusive = small, poorly fitted or top-dose-only effect; note: nearly all actives have a fitted effect of over 40% in size
# Target sequence (P08659 whole entry, looked up): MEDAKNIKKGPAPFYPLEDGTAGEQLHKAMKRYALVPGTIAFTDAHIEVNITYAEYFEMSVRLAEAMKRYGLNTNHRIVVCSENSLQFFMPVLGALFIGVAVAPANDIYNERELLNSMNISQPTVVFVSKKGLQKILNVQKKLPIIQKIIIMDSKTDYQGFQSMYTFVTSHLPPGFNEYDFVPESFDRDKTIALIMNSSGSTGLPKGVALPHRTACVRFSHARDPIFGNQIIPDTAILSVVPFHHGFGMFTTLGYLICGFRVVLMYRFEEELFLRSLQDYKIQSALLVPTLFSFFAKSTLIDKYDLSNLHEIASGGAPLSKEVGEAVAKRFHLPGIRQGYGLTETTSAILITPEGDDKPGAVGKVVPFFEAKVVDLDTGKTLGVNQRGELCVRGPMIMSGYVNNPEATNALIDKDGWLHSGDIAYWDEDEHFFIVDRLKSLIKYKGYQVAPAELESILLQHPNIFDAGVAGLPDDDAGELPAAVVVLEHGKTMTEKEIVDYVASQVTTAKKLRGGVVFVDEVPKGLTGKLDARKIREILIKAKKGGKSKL
#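 Substrate buffer containing 10 uM ATP (pH 7.2 imidazole, Mg2+, KCl, detergent, BSA) is dispensed, compound pinned in, then luciferase/luciferin detector mix added. After 8 min at ambient temperature, light output is measured.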
# Numbers without * were called inactive; i = inactive; ? = inconclusive; . = not tested or not shown; [ ] = remark or other dose. Unless noted, % is set by controls: 0 for no effect and ±100 for the full control effect; potency is the fitted concentration of half-maximal effect.
SMILES,PK Bst,FLuc inh
N=C1C(c2ccc(Br)cc2)=C(O)C2CCc3ccccc3N12 (stereo not given),3*,-1%
Nc1nc2nccc(-c3ccc(Cl)cc3)n2n1,6*,?
CCCc1cc(C(N)=O)c(NC(=O)c2cc(C)on2)s1,>57,-1%
COc1nc(Nc2nc3ccccc3c(=O)[nH]2)nc2ccc(C)cc12,.,2%
Cc1c(Cl)cccc1NC(=O)c1cc(-c2ccc(O)cc2)on1,.,-4%
CN(C)CN1C(=O)S/C(=C2/C(=O)N(CN(C)C)c3ccccc32)C1=O,.,1%[11.4 µM]
CCOc1ccc2nc(N3CCC(C(=O)N4CCN(c5ccccn5)CC4)CC3)sc2c1,.,6.3µM*
Cc1nn2cc(-c3ccc(Cl)cc3)nc2s1,?,3.2µM*
O=C(O)C[C@H](Cc1ccc2c(c1)OCO2)C(=O)O,.,2%[11.4 µM]
CCCN(CCc1ccccc1)[C@H]1CCc2c(O)cccc2C1,.,3%
COc1ccc2c(c1)Cc1cc(N=[N+]([O-])c3ccc4c(c3)Cc3cc(OC)ccc3-4)ccc1-2,.,-3%[11.4 µM]
Cn1cccc1C(=O)N1CCC2(CC1)CCN(c1cccc(-c3ccccc3)c1)CC2,.,1%[11.4 µM]
COCCn1c(C)cc(C(=O)COC(=O)C23CC4CC(CC(O)(C4)C2)C3)c1C,i,13µM*
CCCn1nnc(NC(=O)c2ccc(OCC)c(Cl)c2)n1,>57,-1%
C[C@H]1[C@H](C)OC(=O)C[C@H](O)C[C@H](O)C[C@H](O)CC[C@H](O)[C@H](O)CC(=O)C[C@H](O)[C@H](C(=O)O)[C@H](O)C[C@H](O[C@@H]2O[C@@H](C)[C@H](O)[C@@H](N)[C@@H]2O)C=CC=CC=CC=CCCC=CC=C[C@@](C)(O)[C@H]1O,.,2%[11.4 µM]
N[C@@]1(C(=O)O)CCC[C@@H]1C(=O)O,.,2%[11.4 µM]
CCCCCC[C@@H]([C@H](C)O)n1cnc2c(N)ncnc21,.,5%
O=C(O)c1c[nH]c2c(ccc3[nH]cc(C(=O)O)c(=O)c32)c1=O,.,1%[11.4 µM]
O=C(O)/C=C/c1ccc(O)c(O)c1,>11,-2%[25.5 µM]
CCOc1ncccc1C(=O)Nc1cccc(C(=O)Nc2cccc(S(=O)(=O)CCO)c2)c1,.,-7%
Cc1cc(NC(=O)c2oc3ccccc3c2C)ccc1-n1cnnn1,i,10µM*
CC(C)(C)c1ccc(-c2nnc(SCC(=O)O)n2N)cc1,.,16µM*
CCOc1ncccc1C(=O)Oc1ccc2c(c1)OCO2,>57,1%
CC(=O)Nc1ccc(N/C=C/C(=O)c2ccco2)cc1,i,25µM*
CCN(CC)[C@@H](C)C(=O)N1c2ccccc2Sc2ccccc21,.,1%
SMILES,PK Bst,FLuc inh
CN1/C(=C\C(=O)c2cccs2)Sc2ccccc21,6.6*,6.3µM*
c1cncc(CNCc2cccnc2)c1,.,1%[11.4 µM]
CC(C)c1ccc(OCc2nc(-c3ccccn3)no2)c(Br)c1,.,16µM*
Cc1ccc(-c2nnn(CC(=O)N3CCN(c4nc5ccccc5s4)CC3)n2)cc1,>57,-1%
COc1ccc(OC)c(CN2CCN(C(=O)c3cccs3)CC2)c1,>57,2%
CCCCCCn1cc(C(=O)O)c(=O)c2ccccc21,>11,1%[25.5 µM]
CCc1nnc(NC(=O)Nc2ccc(OC)cc2)s1,>57,-18%
O=C(COc1ccccc1Cl)Nc1ccc2c(c1)OCCO2,.,10µM*
COc1ccc(-c2nnc(SCc3ccccc3F)o2)cc1OC,>57,-6%
Cn1nnc(NC(=O)c2ccccc2F)n1,.,-12%
Cc1csc(C(C#N)C(=O)c2cc3ccccc3o2)n1 (stereo not given),?,13µM*
Cc1cccc(NC(=O)C2CCN(S(=O)(=O)c3cccc4nsnc34)CC2)n1,?,2%
Cc1cc(NC(=O)c2ccc3c(c2)OCO3)no1,.,7.9µM*
CN(C)S(=O)(=O)c1ccc2c(c1)/C(=C/c1cc3c([nH]1)CCCC3)C(=O)N2,.,25µM*
O=C(O)CCc1nn2cc(-c3ccccc3)nc2[nH]c1=O,>26,-1%[25.5 µM]
COc1cccc(OC)c1-c1nn2c(-c3ccccc3Cl)nnc2s1,7.3*,-1%[25.5 µM]
Cc1ccc2nc(NC(=O)CN3CCOCC3)sc2c1,>57,-3%
COc1ccc(-c2ccc(-c3nnc(-c4cc(OC)ccc4OC)o3)cc2)cc1,>57,0%
CCOc1ccc(NC(=O)c2ccccc2OC)cc1,i,3.2µM*
Nn1c(Nc2ccccc2)nc2ccccc21,.,13µM*
c1cncc(-c2cc(-n3ccnc3)ncn2)c1,.,-3%[2.29 µM]
O=C(OC1CCOC1=O)c1ccc2ccccc2n1 (stereo not given),>57,-2%
Cc1cccc(-n2ncc3c(NC4CCCCC4)ncnc32)c1,.,10µM*
Cc1c(C(=O)Nc2ccc(N3CCOCC3)cc2)oc2ccccc12,?,2.5µM*
Nc1c(S(N)(=O)=O)cc(S(N)(=O)=O)cc1S(N)(=O)=O,.,2%[11.4 µM]
SMILES,PK Bst,FLuc inh
Cc1cc(NCCCN2CCOCC2)n2nc(C)c(-c3ccccc3)c2n1,>57,-2%
CCOC(=O)c1[nH]c2ccc(OCC)cc2c1NC(=O)CN1CCCC(C)C1 (stereo not given),i,4%
COCCNC(=O)c1sc2nc(-c3ccccc3)cn2c1C,.,-14%
CC(=O)c1ccc(N2CCN(C(=O)c3cc(-c4ccc5c(c4)OCO5)nc4ccccc34)CC2)cc1,.,7.9µM*
COc1ccc(C(=O)Nc2ccc3c(c2)nc2n3CCSC2)cc1,?,13µM*
Cc1ccc(-c2nnc(SCC(=O)O)n2N)cc1,>57,-2%
CC(=O)O[C@H]1C(=O)[C@]2(C)[C@H]([C@H](OC(=O)c3ccccc3)[C@@]3(O)C[C@H](OC(=O)[C@@H](O)[C@@H](NC(=O)c4ccccc4)c4ccccc4)C(C)=C1C3(C)C)[C@]1(OC(C)=O)CO[C@@H]1C[C@@H]2O,.,-2%[11.4 µM]
O=S(=O)(c1ccc(F)c2ccccc12)N1CCCCC1,2.9*,1%
O=c1[nH]c(=S)c2[nH]c(=O)n(-c3ccccc3)c2[nH]1,.,0%[11.4 µM]
COc1cc(-c2nnn(CC#N)n2)ccc1OCc1ccccc1,.,-5%
CC(C)c1nc(SCC(=O)N2CCCC2)c2ccccc2n1,.,7.9µM*
CC(Oc1ccc(Cl)cc1Cl)c1nc(-c2ccccn2)no1 (stereo not given),.,-7%
CC(C)CC(=O)Nc1ccc(-c2cn3ccsc3n2)cc1,2.7*,3.2µM*
Cc1ccc(C(=O)OCC(=O)c2ccc(Cl)s2)s1,i,16µM*
Cc1c(C(=O)Nc2ccccc2)sc2nc(-c3ccccc3)cn12,i,-20%
C(=N\C(/N=C/c1ccco1)c1ccco1)/c1ccco1,>57,-7%
O=c1[nH]cc(CS(=O)(=O)Cc2c[nH]c(=O)[nH]c2=O)c(=O)[nH]1,.,2%[11.4 µM]
CC(C)C1=CC2=CC[C@H]3[C@@](C)(CCC[C@]3(C)C(=O)O)[C@@H]2CC1,.,0%[11.4 µM]
CCOc1ccc(C(=O)Nc2cccc(C)n2)cc1,9.8*,13µM*
C=CC[C@@H]1C=C[C@@H](O/N=C2/[C@H]3O[C@@H]3[C@@H](O)[C@H]3[C@H]2CCn2c(=O)n(-c4ccccc4)c(=O)n23)[C@@H](CO)O1,.,1%[11.4 µM]
O=C(O)C(Cc1cccs1)C(=O)O,.,1%[11.4 µM]
C=C1c2c(Cl)ccc(O)c2C(O)=C2C(=O)[C@@]3(O)C(O)=C(C(N)=O)C(=O)[C@@H](N(C)C)[C@@H]3[C@@H](O)[C@H]12,.,2%[25.5 µM]
O=C(Nc1ccc(Cl)cc1)N(Cc1cccs1)Cc1cccs1,.,1%
COc1cc(OC)cc(C(=O)Nc2ccc(-n3cnnn3)c(C)c2)c1,>57,-22%
CCN(CC)C(=O)Oc1ccc2c(=O)c(-c3ccc(OC)cc3)coc2c1,>57,-29%
O=C1c2ccccc2-c2ccc(N(Cc3ccc(Br)cc3)Cc3ccc(Br)cc3)cc21,.,0%[11.4 µM]

# Bioassay records from PubChem.
